Measurements reported in the supplement of paper PMC11732987, “Enantioselective OTUD7B fragment discovery through chemoproteomics screening and high-throughput optimisation” (Communications Chemistry, 2025).

The compounds below were run against UniProt P51784 (assay: log2 ratio of Biotin-Ahx-Ub-VS probe labelling (fragment/DMSO); higher = less target engagement (more negative = stronger competition), active = hit call of the paper (q ≤ 0.05, log2 ratio ≤ -1)). Conditions: compound concentration: 200 uM; treatment time: 3 h.
UniProt P51784, sequence (P51784 whole entry, the tested form may be a part): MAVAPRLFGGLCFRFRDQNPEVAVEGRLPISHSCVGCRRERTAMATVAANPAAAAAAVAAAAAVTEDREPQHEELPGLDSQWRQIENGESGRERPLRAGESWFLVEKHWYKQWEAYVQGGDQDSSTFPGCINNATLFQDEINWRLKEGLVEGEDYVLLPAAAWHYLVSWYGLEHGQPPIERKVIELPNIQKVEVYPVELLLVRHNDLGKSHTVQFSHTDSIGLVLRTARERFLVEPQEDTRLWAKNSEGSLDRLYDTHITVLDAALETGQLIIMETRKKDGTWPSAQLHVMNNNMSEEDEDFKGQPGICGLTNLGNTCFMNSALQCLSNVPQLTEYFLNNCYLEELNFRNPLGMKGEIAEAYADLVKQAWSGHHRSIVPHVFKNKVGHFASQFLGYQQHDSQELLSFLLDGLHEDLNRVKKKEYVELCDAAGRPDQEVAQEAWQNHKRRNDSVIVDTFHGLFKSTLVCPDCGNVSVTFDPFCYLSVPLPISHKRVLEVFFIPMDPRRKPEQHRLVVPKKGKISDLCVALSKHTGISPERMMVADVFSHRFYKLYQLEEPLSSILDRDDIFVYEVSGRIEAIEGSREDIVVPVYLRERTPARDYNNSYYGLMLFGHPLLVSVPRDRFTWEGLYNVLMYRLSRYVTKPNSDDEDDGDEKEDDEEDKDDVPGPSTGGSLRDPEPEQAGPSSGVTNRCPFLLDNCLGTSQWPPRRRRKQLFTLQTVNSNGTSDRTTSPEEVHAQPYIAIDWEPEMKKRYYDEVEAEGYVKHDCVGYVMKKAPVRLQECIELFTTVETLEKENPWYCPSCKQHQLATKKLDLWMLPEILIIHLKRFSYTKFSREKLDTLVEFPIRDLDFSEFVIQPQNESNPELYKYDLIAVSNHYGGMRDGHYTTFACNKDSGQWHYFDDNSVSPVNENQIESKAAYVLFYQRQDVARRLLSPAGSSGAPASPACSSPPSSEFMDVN
In short: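 HEK293T lysate in Tris/CHAPS/IGEPAL buffer with protease inhibitors (495 µg per sample) was given fragment at 200 µM or vehicle for 3 h, in triplicate. It then received Biotin-Ahx-Ub-VS at 0.5 µM final for 1 h. Labelled DUBs were NeutrAvidin-enriched, digested with LysC and trypsin, and run by diaPASEF LC-MS/MS. Values are average log2 fragment/vehicle ratios by unpaired t-test on global-median-normalised Spectronaut quantities of proteins with ≥2 unique peptides.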

log2 ratio of Biotin-Ahx-Ub-VS probe labelling, inactive:
CNC(=O)C1(NC(=O)CCl)CCCCC1 0.188, Cl.O=C(CCl)N1CCC(n2nc3ccccc3n2)CC1 -0.268, N#Cc1ccccc1N1CCN(C(=O)CCl)CC1 -0.515, O=C(CCl)NC(Cn1ccccc1=O)c1ccccc1 (centres undefined) 0.0376, O=C(CCl)N1CC=C(c2c[nH]c3ccccc23)CC1 -0.291, O=C(CCl)NC1CCC(C(F)(F)F)CC1 (centres undefined) 0.104, Cc1ccc2nnc(CNC(=O)CCl)n2c1 -0.0917, Cl.Cn1nccc1C(NC(=O)CCl)c1ccccc1 (centres undefined) -0.121, O=C(CCl)Nc1ccc(F)cc1F 0.0319, Cc1n[nH]c2c1CN(C(=O)CCl)CC2 -0.554, O=C(CCl)N1CCOC2(CCC2)CC1 -0.147, CC(NC(=O)CCl)c1cccc(Cl)c1 (centres undefined) -0.0638, O=C(CCl)NCC1(c2ccccc2)CC1 0.117, CC1(NC(=O)CCl)CCS(=O)(=O)C1 (centres undefined) -0.612, Cc1cccn2cc(CCNC(=O)CCl)nc12.Cl -0.122, CN(CCc1ncc(Br)cn1)C(=O)CCl.Cl -0.0725, O=C(CCl)N1CCCCC12CCOCC2 -0.343, Cl.O=C(CN1CCN(C(=O)CCl)CC1)Nc1ccc(F)cc1 0.0839, O=C(CCl)NCCc1ccc2c(c1)OCCO2 0.0955, O=C(CCl)NC1(c2ccc3c(c2)OCCO3)CCCC1 -0.000106, COCC[C@@H](NC(=O)CCl)c1ccccc1 0.0932, CC(NC(=O)CCl)c1ccc2[nH]ncc2c1 (centres undefined) -0.173, Cl.Cn1ncc2c1CC(NC(=O)CCl)CC2 (centres undefined) 0.0472, CCC1c2ccsc2CCN1C(=O)CCl (centres undefined) -0.306, Cc1cccnc1NC(=O)C1CCN(C(=O)CCl)CC1.Cl -0.0141, O=C(CCl)N1CCCC2CCCCC21 (centres undefined) 0.035, Cl.Cn1cnc2cc(CNC(=O)CCl)ccc21 -0.209, Cl.Cn1c(CNC(=O)CCl)nc2cccnc21 -0.0765, N#Cc1ccc(Cl)cc1NC(=O)CCl 0.0676, CN(C(=O)CCl)c1nc2ccccc2s1 -0.083, Cc1n[nH]c(=O)c2c(NC(=O)CCl)oc(C)c12 0.0686, CC(=O)Nc1ccc(NC(=O)CCl)cc1 0.016, O=C(CCl)N1CCOC2(CCC2)C1 0.244, Cl.O=C(CCl)N1CCc2ncncc2C1 0.0954
